Source: PubChem BioAssay AID488789 (Broad Institute, 2010)
Potency and affinity values are given separately. Records with an inconclusive call do not appear. Active and inactive are the calls of the source.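 The calls were made as follows: active = samples whose fitted half-maximal inhibition concentration is no more than ten times the top valid dose tested; inconclusive = flat response between -70 and -30, or invalid curve fit; inactive = flat within 30 of zero, potency above limit, or signal rising.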

These molecules were tested against Trypsin (Sus scrofa) (UniProt P00761) (assay: trypsin protease activity blockade – biochemical, quenched peptide fluorescence, cherry-pick, selectivity assay for Rce1 protease inhibitor project, dose response (AID 488789;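 also: more negative means stronger trypsin inhibition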)). Conditions: porcine trypsin, quenched peptide cleavage fluorescence; series mostly up to 10 µM; activity change, negative = inhibition: at the top concentration.
Sequence of Trypsin (Sus scrofa) (P00761 whole entry, looked up): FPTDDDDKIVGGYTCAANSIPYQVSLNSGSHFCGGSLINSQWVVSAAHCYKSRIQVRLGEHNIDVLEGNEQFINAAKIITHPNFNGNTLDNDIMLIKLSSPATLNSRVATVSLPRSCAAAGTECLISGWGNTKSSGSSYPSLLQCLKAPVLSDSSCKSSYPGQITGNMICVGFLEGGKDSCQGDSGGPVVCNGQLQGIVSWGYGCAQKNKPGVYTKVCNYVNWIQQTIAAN

Activity change, negative = inhibition, inactive:
Oc1c(N=NC(=S)Nc2ccccc2F)c2ccccc2n1Cc1ccccc1F 2.08%
O=C(C1=C[C@@H](C2CC2)C[C@@H](OCc2ccc(CO)cc2)O1)N1CCN(Cc2ccccc2)CC1 7.29%
Cc1ccsc1/C=N/NC(=O)c1nnn(-c2nonc2N)c1C(C)C 4.12%
COC(=O)CSc1nc(N)c2c3c(sc2n1)C(c1ccccc1)SC(c1ccccc1)C3 (configuration not stated) 1.29%
CCN(CC)CCNC(=O)CSc1c2c(nc3cc(Cl)ccc13)CCCC2 2.82%
Cc1cccc(NS(=O)(=O)c2ccc(C)c(C(=O)OCC(=O)Nc3cc(C)on3)c2)c1 1.4%
O=C1C(=O)N(C/C=C/c2ccccc2)c2ccccc21 12%
FC(F)(F)c1cc(Oc2ccccc2)ncc1-c1nnc(-c2ccccc2Cl)o1 16%
CCCCCCCCCCC[N+](C)(C)CC/C=C1/c2ccccc2Sc2ccc(Cl)cc21 -9.31%
Cc1ccc2c(C)c(C(=O)N(Cc3ccc(F)cc3)C3CCS(=O)(=O)C3)oc2c1 (configuration not stated) 10.8%
CCOC(=O)c1c(NC(=O)COc2ccccc2F)sc2c1CC(C)(C)NC2(C)C 0.00696%
c1coc(-c2ccnc3ncnn23)c1 7.79%
Cc1ccc(OCCn2c3ccccc3n3nc(C)c(=O)nc23)cc1 -5.01%
Nc1nc2c(ncn2COC(CO)CO)c(=O)[nH]1 25.9%
CCCCNC(=S)NNC(=O)CCn1cc(C)cn1 2.77%
CC(C)c1c(C(=O)N/N=C/c2ccsc2)nnn1-c1nonc1N 22.4%
O=C(Nc1cccc2ccccc12)c1ccc(OC(=S)N2CCOCC2)cc1 1.01%
Nc1nonc1-n1nnc(C(=O)N/N=C/c2cccc(Cl)c2)c1CSc1ccc(Cl)cc1 7.37%
COc1ccccc1C1=NN(C2=NN=C(N)Cc3ncnn32)C(O)(C(F)(F)F)C1 (configuration not stated) -8.08%
COc1ccccc1CC(=O)Nc1ccc2c(C)cc(=O)oc2c1 -1.39%
O=C(NCCc1c[nH]c2ccccc12)OCCSS(=O)(=O)O -8.16%
COc1cccc(CNc2nc3nc(C)cc(C)n3n2)c1 -0.687%
Cc1cc(C)n(Cc2ccc(NC(=O)c3ccc(COc4ccccc4Br)cc3)cc2)n1 1.54%
COc1ccc(CC(=O)OCC(=O)Nc2ccc(Br)cc2)cc1 11.8%
O=C(O)CCc1nc2cc(C(F)(F)F)ccc2n(Cc2ccccc2)c1=O 3.97%
COc1ccc(Cc2nc3ccc(C(=O)N4CCCC4)cc3o2)cc1 15.7%
CN(C)CCN(C(=O)c1ccc2ccccc2c1)c1nc2ccc(F)cc2s1 2.44%
CCCCOc1ccc(Cc2c(COCC)[nH]c(=S)[nH]c2=O)cc1 5.62%
CCOc1ccc2[nH]c(=O)c(CN(CCN3CCOCC3)Cc3nnnn3C(C)(C)CC)cc2c1 3.69%
COC(C/C=C/[C@H](O)[C@H](C)OCc1ccccc1)OC 27.8%
COc1ccc(-c2c(C)oc3c(CN4CCN(C)CC4)c(O)ccc3c2=O)cc1 4.54%
Cc1ccc(C2(COC(=O)C(C)C)CO2)c(OC(=O)C(C)C)c1 (configuration not stated) 8.63%
CCc1ccc(Nc2n[n+](-c3ccccc3)c(/C=C/c3ccccc3)s2)cc1 7.2%
O=C(Cn1c2ccccc2c(=O)c2ccccc21)Nc1ccccc1F -4.99%
CC(=O)c1c(O)cc(O)c(C(C)=O)c1O -4.71%
CC1(c2nnc(-c3cccc(Cl)c3)o2)CC(c2cccc(F)c2)=NO1 (configuration not stated) 5.97%

outcome, inactive:
NC(=NCCCCCCN=C(N)/N=C(\N)Nc1ccc(Cl)cc1)/N=C(\N)Nc1ccc(Cl)cc1
